Inconclusive results are not listed. Activity calls are given as the source filed them. Calls come from the whole dose curve; as a rule, active = well fitted inhibition curve with a large enough effect in the repeat runs; inconclusive = weak or mixed curves, or effect the other way; inactive = no such curve, though single readings can be large or run the other way.
Assay: qHTS assay to identify small molecule antagonists of the retinoic acid receptor (RAR) signaling pathway (AID 1159552; note: nearly all actives have a fitted effect of over 50% in size)
Conditions: C3RL4 RARE luciferase reporter, retinol-stimulated, 6 h; series mostly up to 92.4 µM; activity, negative = inhibition: at the top concentration
Text: National Center for Advancing Translational Sciences [NCATS]
NIH Chemical Genomics Center [NCGC]
U.S. Environmental Protection Agency [EPA]
National Institutes of Environmental Health Sciences [NIEHS]
National Toxicology Program [NTP]
U.S. Food and Drug Administration [FDA]
All-trans Retinoic acid (atRA) is the potent natural metabolite of retinol and plays an important role in normal embryonic development and maintenance of cellular phenotype in adult animals. atRA is the activating ligand for the retinoic acid receptors (RARs) which form heterodimers with retinoid X receptors (RXRs) on the retinoic acid response element (RARE). Through activation of the RAR/RXRs nuclear receptors, atRA regulates the transcription of a large number of protein-coding genes and regulatory RNAs. Intracellular levels of atRA are controlled by the retinol signaling pathway (RSP) that regulates the biosynthesis and catabolism of atRA to maintain physiological levels. Chemicals that interfere with the RSP can cause abnormal intracellular levels of atRA and therefore are potential developmental toxicants. To assess compounds for the potential adverse effect on embryonic development through interfering with retinol signaling, a cell-based RARE luciferase reporter gene assay was used. C3RL4 cell line (OARSA/CFSAN/FDA, Laurel, MD) was used to screen Tox21 10K compound library for identifying inhibitors of the RSP.
Tox21 Assay Protocol Summary:
C3RL4 cells were seeded at 1,000/well in 4 uL of assay medium into white solid 1,536-well tissue culture plates (Greiner Bio-One North America Inc. Monroe, NC) using a Multidrop Combi (Thermo Scientific, Waltham, MA) dispenser. After incubation at 37 C and 5% CO2 for an overnight, 23 nL of compounds dissolved in DMSO, positive control or DMSO only were transferred by a Pintool station (Kalypsys, San Diego, CA). One ul of 1 uM (final concentration) of Retinol was added right after the compound addition by using a Flying Reagent Dispenser (FRD) (Aurora Discovery, San Diego, CA). After 6 hr incubation at 37 C and 5% CO2, 5 uL of Amplite Luciferase reagent (AAT Bioquest Inc. Sunnyvale, CA) was added to each assay plate using an FRD. Luminescence was quantified on a ViewLux plate reader (PerkinElmer, Waltham, MA) after 30 min incubation at room temperature.
% is set by controls: 0 for no effect and ±100 for the full control effect; potency is the fitted concentration of half-maximal effect.

Structure (SMILES) | activity, negative = inhibition | Potency
CO[Si](CCCCl)(OC)OC | -4.2% (inactive) | 
CCCCCC1Nc2cc(C(F)(F)F)c(S(N)(=O)=O)cc2S(=O)(=O)N1 (stereo not given) | 1.88% [at 42.5 µM] (inactive) | 
C=C[Si](C)(C)O[Si](C)(C)C=C | 8.17% (inactive) | 
COc1ccc(/C=N/NC(=O)c2ccncc2)cc1OC | 5.68% [at 42.5 µM] (inactive) | 
Nc1ccc(S(=O)(=O)Nc2ccccn2)cc1 | -3.45% [at 42.5 µM] (inactive) | 
CCCCCCCCCCCCCCCCI | -6.93% [at 19 µM] (inactive) | 
CCC(C)N (stereo not given) | 17.4% (inactive) | 
Cc1cccc(NC(=S)N(C)C)c1 | 20.1% (inactive) | 
CCC(=O)c1ccc(O)cc1 | -3.39% [at 42.5 µM] (inactive) | 
CCC(O)C(C)(C)C (stereo not given) | 10.8% (inactive) | 
COc1ccc(N=Nc2cc(C)c(N=Nc3ccc(S(=O)(=O)O)cc3)cc2OC)cc1 | 20.4% (inactive) | 
CCCCCCCCCCCCCCCCCCN(C)C | 14.9% [at 42.5 µM] (inactive) | 
CNCc1ccccc1 |  | 0.106 µM (active)
c1ccc(CNc2ncnc3nc[nH]c23)cc1 | 40.7% (inactive) | 
OC(CCN1CCCCC1)(c1ccccc1)c1ccccc1 | 4.23% [at 42.5 µM] (inactive) | 
Cc1cccc(Nc2ccncc2S(=O)(=O)NC(=O)NC(C)C)c1 | 9.01% [at 42.5 µM] (inactive) | 
CN[C@@H]1[C@@H](O)[C@@H](O[C@@H]2[C@H](O)[C@H](O[C@H]3OC(CN)=CC[C@H]3N)[C@@H](N)C[C@H]2N)OCC1(C)O (stereo not given in full) | 15.5% [at 42.5 µM] (inactive) | 
O=C(c1ccc2c(c1)C(=O)OC2=O)c1ccc2c(c1)C(=O)OC2=O | 1.49% (inactive) | 
O=C(Nc1cccc(C2=NCCN2)c1)Nc1cccc(C2=NCCN2)c1 | 6.53% [at 19 µM] (inactive) | 
BrC/C=C/CBr | 22.9% [at 19 µM] (inactive) | 

Structure (SMILES) | activity, negative = inhibition | Potency
CCCCCCCCCCCCC1CO1 (stereo not given) | -1.69% (inactive) | 
NS(=O)(=O)c1ccc(Cl)c(S(N)(=O)=O)c1 | -1.27% [at 42.5 µM] (inactive) | 
Cc1cccc(C(=O)O)c1[N+](=O)[O-] | 31.2% (inactive) | 
CC(C)(c1ccc(Oc2ccc3c(c2)C(=O)OC3=O)cc1)c1ccc(Oc2ccc3c(c2)C(=O)OC3=O)cc1 | 0.804% (inactive) | 
CC(=O)OCCCc1ccccc1 | -1.43% (inactive) | 
COC(/C=C(\C)CCC=C(C)C)OC | 6.85% (inactive) | 
Nc1nc(=O)n([C@@H]2O[C@H](CO)[C@@H](O)[C@@H]2F)cc1I | 0.305% [at 42.5 µM] (inactive) | 
Oc1ccccc1Cc1ccccc1O | -13.2% (inactive) | 
CN[C@@H]1[C@H](O)[C@H](NC)[C@H]2O[C@@]3(O)C(=O)C[C@@H](C)O[C@H]3O[C@@H]2[C@H]1O | 1.41% [at 42.5 µM] (inactive) | 
CC(C)(C)c1ccc(C=O)cc1 | 23.9% (inactive) | 
O=CO | -7.08% [at 8.39 µM] (inactive) | 
O=S1(=O)CCCC1 | -8.18% (inactive) | 
CCOC(=O)OCC/C(SC(=O)OCC)=C(\C)N(C=O)Cc1cnc(C)nc1N | 10.3% [at 42.5 µM] (inactive) | 
Nc1c(NC/C=C\COc2cc(CN3CCCCC3)ccn2)c(=O)c1=O | -5.94% [at 19 µM] (inactive) | 
C[C@@H]1C[C@H]2[C@@H]3C[C@H](F)C4=CC(=O)C=C[C@]4(C)[C@@]3(F)[C@@H](O)C[C@]2(C)[C@@]1(O)C(=O)CO | -13.6% [at 42.5 µM] (inactive) | 
CCC1Nc2cc(Cl)c(S(N)(=O)=O)cc2S(=O)(=O)N1 (stereo not given) | -19.6% [at 42.5 µM] (inactive) | 
NCCc1ccn[nH]1 | 7.33% [at 42.5 µM] (inactive) | 
FC(F)(F)/C(=N\OCC1OCCO1)c1ccc(Cl)cc1 | 8.97% (inactive) | 
C1CCN2C[C@@H]3C[C@@H](CN4CCCC[C@@H]34)[C@H]2C1 | 13.3% [at 42.5 µM] (inactive) | 
O=C1CC[C@H](C(=O)N2CCCCC2)N1 | 3.88% [at 42.5 µM] (inactive) | 

Reference: PubChem BioAssay (Tox21)
